Rab9 promoter act – Rab9 promoter activation; Huh7 Rab9 promoter-luciferase reporter, luminescence, 24 h; Potency, µM (highest dose often 9.22 µM), usual class: activators; 320,000 tested, 2.8% active; also: nearly all actives have a fitted effect of over 60% in size
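Steps: seed 1500 Huh7 Rab9-luc cells per well, rest 2 h at 37 °C; add compound in DMSO; incubate 24 h; add luciferase reagent, 10 min ambient; read luminescence.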
Luc counter – Kinase-Glo luciferase inhibition (counter-screen) | Q27757 | Kinase-Glo luciferase, ATP luminescence, 8 min | Potency, µM (series often up to 38.3 µM), usual class: inhibitors | 200,000 tested, 0.28% active | AID 1379; also: nearly all actives have a fitted effect of over 60% in size
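Compound is pinned into ATP-containing buffer (10 uM ATP, imidazole pH 7.2, 7 mM MgCl2). Kinase-Glo luciferase reagent is then added. Light output is recorded following an 8-min room-temperature incubation.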
FLuc modulator – counter-screen for miR-21 project: firefly luciferase inhibitors or activators. P08659. purified FLuc, Km substrates, luminescence inhibition. Potency, µM (doses to about 57.5 µM), hits mostly inhibitors. 360,000 tested, 6.9% active. AID 588342; also: nearly all actives have a fitted effect of over 55% in size
Target sequence (P08659 whole entry, looked up): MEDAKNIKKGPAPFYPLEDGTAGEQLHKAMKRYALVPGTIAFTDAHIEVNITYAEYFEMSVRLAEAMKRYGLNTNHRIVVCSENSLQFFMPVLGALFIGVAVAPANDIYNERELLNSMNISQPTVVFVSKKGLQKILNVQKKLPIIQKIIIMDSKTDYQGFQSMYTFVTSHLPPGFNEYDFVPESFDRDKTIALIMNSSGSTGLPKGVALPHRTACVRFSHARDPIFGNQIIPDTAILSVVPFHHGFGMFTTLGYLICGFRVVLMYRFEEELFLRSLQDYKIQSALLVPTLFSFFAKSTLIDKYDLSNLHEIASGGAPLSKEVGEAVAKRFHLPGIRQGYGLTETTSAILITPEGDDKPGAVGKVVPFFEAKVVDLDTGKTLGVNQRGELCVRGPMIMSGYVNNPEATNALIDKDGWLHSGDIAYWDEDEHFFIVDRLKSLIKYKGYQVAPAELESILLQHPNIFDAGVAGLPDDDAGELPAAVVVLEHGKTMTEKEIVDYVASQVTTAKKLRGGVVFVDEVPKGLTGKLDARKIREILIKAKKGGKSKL
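Purified P. pyralis luciferase, 10 nM final, with Km-level 10 uM D-luciferin and 10 uM ATP in 50 mM Tris acetate pH 7.5, 10 mM Mg acetate, 0.01% Tween-20, 0.05% BSA; 6-point qHTS titration about 60 µM downward; luminescence read.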
NPC1 prom act – activates the NPC1 promoter; Huh7 NPC1 promoter luciferase reporter, 24 h; Potency, µM (titrated, usually from 9.22 µM), most hits filed as activators; 320,000 tested, 2.4% active; also: nearly all actives have a fitted effect of over 60% in size
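Quantitative HTS used a cell-based reporter: Huh7 cells stably bearing the NPC1 promoter upstream of luciferase were treated with compounds for 24 h, and promoter activation was read as luminescence.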
SMN2 splice up – SMN2 splice variant enhancement; HEK293 SMN2-luciferase splicing reporter, luminescence, 30-36 h; Potency, µM (highest dose often 46.1 µM), hits mostly activators; 210,000 tested, 2.8% active; AID 1458; also: nearly all actives have a fitted effect of over 55% in size
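qHTS luciferase splicing reporter: luminescence rises when SMN2 exon 7 is included in transfected HEK293 cells. Compound exposure lasted 30-36 h at 37C, with 4.5 mM final sodium butyrate as control, followed by a ONE-Glo read.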
ELG1 genotox – inducers of genotoxicity in HEK293T ELG1-luciferase cells; HEK293T ELG1-luciferase reporter, luminescence, 16 h; Potency, µM (doses to about 46 µM), usual class: activators; 330,000 tested, 1.3% active; also: nearly all actives have a fitted effect of over 60% in size
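Genotoxic stress is detected as increased luminescence from luciferase-tagged ELG1 in HEK293T cells, measured with ONE-Glo after a 16 hr treatment at 37 °C.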
Hits are given with their value; n = inactive; u = inconclusive; x = no result shown; [ ] = another dose, or the depositor's remark. Shown are actives, neighbours in structure and some others; about 7.3% of the full set was active somewhere. Calls follow the shape of the dose curve; as a rule, active = well fitted curve in the direction sought with a large enough effect; inconclusive = small, poorly fitted or top-dose-only effect, or another doubt; inactive = no such curve, though single readings can be large; an effect the other way counts as inactive or inconclusive.

SMILES | Rab9 promoter act | Luc counter | FLuc modulator | NPC1 prom act | SMN2 splice up | ELG1 genotox
O=[N+]([O-])c1ccc(N/N=C/c2cccc(O)c2O)cc1 | n | x | 17µM | n | x | 12µM
CCOC(=O)c1ccc(OCc2nc(-c3cccs3)no2)cc1 | n | n | n[2.3 µM] | n | n | n
O=C(CCN1C(=O)/C(=C/C=C/c2ccccc2)SC1=S)Nc1ccccn1 | n | x | 24µM | n | x | n
Fc1ccc(-c2cn3cc(C(F)(F)F)cc(Cl)c3n2)cc1 | 4.5µM | n | 1.7µM | u | 13µM | u
CN(Cc1ccccc1)C(=O)c1ccc2c(c1)N(Cc1ccc(Cl)cc1)C(=O)c1ccccc1S2=O (configuration not stated) | x | x | n | x | n | x
C#CCOc1ccc(/C=C2/C(=O)N(c3cccc(C(=O)O)c3)N=C2C)cc1OC | n | x | 12µM | n | x | n
CC(C)C(=O)Nc1sc2c(c1C#N)CCCCC2 | n | n | u | n | n | n
CCOc1ccc(N/C=C/C(=O)c2ccc(OC)cc2)c([N+](=O)[O-])c1 | 1.1µM | u | 0.85µM | 0.4µM | n | u
Cc1ccc(Nc2ncnc3c2nc2n3CCCC2)cc1F | x | x | 13µM | x | x | x
CC(C)(C)c1cc(C(=O)N/N=C/c2ccco2)n[nH]1 | u | n | 13.5µM | u | u | n
COCCCN=C1NN=C(c2cc(C)n(Cc3ccccc3Cl)c2C)CS1 | n | n | 12µM | n | u | u
Cc1ccccc1OCCSc1nnc(-c2ccc([N+](=O)[O-])cc2)o1 | x | x | n | x | x | x
COc1ccccc1-c1nnn(CC#N)n1 | n | n | n | n | n | n
O=C(CSc1nnc(Nc2ccccc2F)s1)NCC1CCCO1 (configuration not stated) | x | x | x | x | x | n
Cc1ccc(-c2cc3ccccc3nc2N2CCOCC2)cc1 | n | n | n | n | n | n
Nc1cc(=O)[nH]c(SCC(=O)Nc2nc3ccc([N+](=O)[O-])cc3s2)n1 | n | n | u | n | n | n
CCOC(=O)c1c(NC(=O)CSc2cn(CCNC(=O)c3c(F)cccc3F)c3ccccc23)sc2c1CCCC2 | x | x | n | x | n | x
CN(C)c1ccc(/C=C/C(=O)c2cc(Cl)ccc2O)cc1 | n | x | 9.53µM | u | x | n
C/C(=N\NC(=O)c1nnn(-c2nonc2N)c1C(C)C)c1ccncc1 | n | x | n | n | x | n
O=C(NCCc1ccccc1)c1cnc2n(c1=O)CCS2 | 2.2µM | n | u | u | u | u
Nc1ccccc1[N+](=O)[O-] | x | x | x | x | n | x
Cc1ccsc1C(=O)NNC(=O)C1CC=CCC1C(=O)O (configuration not stated) | n | n | u | n | n | n
CCOCCCNC(=O)C(=O)Nc1c2c(nn1-c1ccc(OC)cc1)CSC2 | x | x | n | x | x | x
CCOc1ccc2c(c1)sc1nc(=O)n(-c3ccc(Cl)c(Cl)c3)c(=O)n12 | x | x | n | x | n | x
COc1ccc(C2CC(c3ccccc3)=NN2c2ccc(S(N)(=O)=O)cc2)cc1 (configuration not stated) | n | x | 9.5µM | n | x | n
SMILES | Rab9 promoter act | Luc counter | FLuc modulator | NPC1 prom act | SMN2 splice up | ELG1 genotox
Cc1cc(C)n(-c2nc(C)c(C)c(=O)n2CC(=O)Nc2ccc(Cl)c(Cl)c2)n1 | x | x | n | x | x | x
CCCc1nn2c(=O)cc(COC(=O)c3cccs3)nc2s1 | x | x | 27µM | x | x | x
O=c1cc(-c2ccc(Cl)cc2)oc(=O)[nH]1 | n | x | 16.9µM | n | x | n
CCOC(=O)c1ccc(N2CCN(c3cccc(Cl)c3)CC2)c(NC(=O)Nc2ccc(OC)cc2OC)c1 | x | x | n | x | x | x
O=C(NCc1ccc(Cl)cc1)c1n[nH]c([N+](=O)[O-])c1Cl | n | n | 21.3µM | n | n | u
N.N.N.N.N.N.N.N.N.N.N.N.N.N.O.O.[Cl-].[Cl-].[Cl-].[Cl-].[Cl-].[Cl-].[Ru].[Ru].[Ru] | x | n | x | x | u | x
O=C(CS(=O)(=O)Cc1ccccc1)N1CCc2ccccc21 | n | n | n | n | n | n
CC(NC(=O)CSc1n[nH]c(-c2ccccc2Cl)n1)c1nc2ccccc2n1C (configuration not stated) | x | x | n | x | x | x
CCC(C(=O)Nc1cccc(Cl)c1C)n1nc(C)c2sc3ccccc3c2c1=O (configuration not stated) | x | x | 10.7µM | x | x | x
CCC(C)N(C(=O)CSc1nc(-c2ccccc2)cs1)C1CCS(=O)(=O)C1 (configuration not stated) | n | n | 17µM | n | n | n

Screening results (PubChem BioAssay)
